Laboratory results as given in publication PMC5540273 (PLoS ONE, 2017).

test system: LRRK2; conditions: concentration: 1 μM, replicates: in singlicate; n = 1
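Also: KINOMEscan kinase panel screen.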

Row | Compound | %Inh [%]
1 | CCc1nc(-c2cccc(C)c2)c(-c2ccnc(NCc3ccccc3)c2)s1 | 3
2 | O=c1cc(N2CCOCC2)nc2n(Cc3cccc4ccccc34)ccn12 [GSK2333389] | 59
3 | CN1c2ccc(NCc3ccc(F)cc3)cc2-c2c(cnn2C)S1(=O)=O | 0
4 | Cc1ccc(NC(=O)c2ccnc(N3CCN(C)CC3)c2)cc1-c1ccc(C(=O)NCC2CC2)cc1 [GW775604] | 0
5 | Cc1ccc(C(=O)NCC(N)=O)cc1-n1c(C)cc(OCc2ccc(F)cc2F)c(Br)c1=O | 0
6 | COCCNC(=O)c1ccc(-c2cc(C(=O)NC3CC3)cc(F)c2C)cc1 [GW868318] | 62
7 | COc1ccc(Nc2ncc(C#N)c(Nc3ccccc3C(N)=O)n2)cc1N1CCN(C)CC1.Cl [GSK1558669] | 98.8
8 | COc1ccc(S(=O)(=O)NC2CCN(c3cc(C)nc(Nc4cccc(C#N)c4)n3)CC2)cc1.O=C(O)C(F)(F)F [GSK1653539] | 0
9 | COc1ccc(Nc2nccc(N3CCC(NC(=O)Nc4cc(C)ccc4C)C3)n2)cc1 (stereo not shown) [GSK1379741] | 0
10 | CC(C)(C)n1cnc2c(N)ncnc21 [SKF-97359] | 0
11 | COc1cc2ncn(-c3cc(OCc4sccc4Cl)c(C(N)=O)s3)c2cc1OC [GSK448459] | 0
12 | COC(=O)Nc1nc2cc(Oc3ccc(NC(=O)Nc4cc(F)ccc4F)cc3)ccc2[nH]1.Cl [GW701424] | 0
13 | Cc1c2ccc(N(C)c3ccnc(Nc4cccc(S(N)(=O)=O)c4)n3)cc2nn1Cc1ccccc1.Cl.Cl [GW787226] | 0
